# Screening data deposited in PubChem BioAssay by National Center for Advancing Translational Sciences (NCATS).
# Sampled rows, rich in hits. Any-hit rate of the full collection: about 18%.
# DT40 TDP1 no CPT – qHTS for Inhibitors of human tyrosyl-DNA phosphodiesterase 1 (TDP1): qHTS in cells in absence of CPT. DT40 Tdp1-/- hTDP1 cells, no CPT, ATP luminescence, 48 h. Potency, µM (titrated, usually from 46.2 µM), most hits filed as inhibitors. hit rate 15% among 420,000; also: nearly all actives have a fitted effect of over 55% in size
#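 Growth kinetics read by CellTiter-Glo luminescence after ≥48 hr at 37 °C. Cells: DT40 Tdp1-/- stably carrying human TDP1, 400 per well, compound exposure in the absence of CPT (DMSO vehicle).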
# IL1B secr inh – inhibitors of inflammasome signaling (IL-1 beta secretion). THP-1 LPS/ATP IL-1B secretion, AlphaLISA, 16 h; hits give low values. activity change, % at 57.5 µM. hit rate 4.7% among 360,000; in the data active = activity change below about -50%; inconclusive = mostly about -30% to -49%
#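 Secreted IL-1B measured by AlphaLISA bead assay after 16 h compound exposure of THP-1 cells; compounds (final up to 57.5 uM) added 1 h before LPS (250 ng/mL) and ATP (1.25 mM) stimulation; lower signal means less secretion.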
# RORgamma inh – inhibitors of mouse ROR gamma transcriptional activity; Potency, µM (top dose mostly 53.6 µM), hits mostly inhibitors; hit rate 5.4% among 310,000; P51450; AID 2551; Drosophila S2 Gal4-RORgamma UAS-luciferase reporter, 20 h; also: nearly all actives have a fitted effect of over 60% in size
# Target sequence (P51450 whole entry, looked up, the tested form may be a part): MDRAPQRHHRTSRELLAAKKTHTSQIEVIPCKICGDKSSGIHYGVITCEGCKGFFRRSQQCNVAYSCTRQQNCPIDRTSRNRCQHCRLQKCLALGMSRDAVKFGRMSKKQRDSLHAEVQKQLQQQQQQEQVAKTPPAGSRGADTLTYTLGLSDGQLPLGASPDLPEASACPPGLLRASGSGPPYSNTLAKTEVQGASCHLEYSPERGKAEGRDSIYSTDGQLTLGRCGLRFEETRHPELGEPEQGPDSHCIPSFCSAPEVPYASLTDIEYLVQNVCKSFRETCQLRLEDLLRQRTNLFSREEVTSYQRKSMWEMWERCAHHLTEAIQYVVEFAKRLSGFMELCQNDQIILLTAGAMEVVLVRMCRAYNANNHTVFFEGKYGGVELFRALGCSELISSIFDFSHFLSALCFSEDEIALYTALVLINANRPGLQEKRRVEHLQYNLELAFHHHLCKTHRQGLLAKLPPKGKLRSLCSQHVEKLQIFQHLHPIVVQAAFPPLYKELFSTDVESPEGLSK
#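 A Gal4/UAS one-hybrid system in insect cells: metallothionein-promoter Gal4–ROR gamma fusion plus Photinus luciferase reporter. Copper sulfate 700 uM final, 20 hr ambient incubation, luminescent detection after 10 min with reagent.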
# LDHA inh – blocks human lactate dehydrogenase A; P00338; purified LDHA, NADH/diaphorase-resazurin fluorescence; hits give low values; activity change, % (values are at about 110 or 230 µM); hit rate 0.15% among 480,000; in the data active = activity change below about -30%; inconclusive = mostly about -25% to -30%
#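 Resorufin fluorescence (ex540/em590), read at 0 and 20 min after diaphorase/resazurin addition, reports the NADH left after a 5 min room-temperature reaction of 2 nM human LDH5 with 0.06 mM NADH and 0.2 mM pyruvate.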
# DT40 TDP1 CPT – growth inhibition of DT40 Tdp1-/-;hTDP1 cells with camptothecin (screen for TDP1 inhibitors). hit rate 12% among 420,000. Potency, µM (series often up to 46.2 µM), actives largely listed as inhibitors. chicken DT40 Tdp1-/-;hTDP1 cells + 20 nM CPT, ATP luminescence, 48 h; also: nearly all actives have a fitted effect of over 55% in size
#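 Chicken DT40 Tdp1-/- cells stably complemented with human TDP1 were seeded at 400 cells/well in medium containing 20 nM camptothecin, exposed to pin-transferred compounds, and grown at 37 °C for at least 48 hr. Viability was read as ATP luminescence.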
# Gal4-VP16 FLuc – Gal4-VP16 reporter inhibition counter-screen. Drosophila S2 Gal4-VP16 UAS-luciferase, luminescence, 20 h. Potency, µM (highest dose often 53.6 µM), usual class: inhibitors. hit rate 3.5% among 310,000;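 also: Gal4-VP16 expression switched on by copper sulfate through the metallothionein promoter; nearly all actives have a fitted effect of over 50% in size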
# A number is an active result; - = inactive; ? = inconclusive; . = no result shown. Unless noted, calls follow the shape of the dose curve; as a rule, active = well fitted curve in the direction sought with a large enough effect; inconclusive = small, poorly fitted or top-dose-only effect, or another doubt; inactive = no such curve, though single readings can be large; an effect the other way counts as inactive or inconclusive.
SMILES,DT40 TDP1 no CPT,IL1B secr inh,RORgamma inh,LDHA inh,DT40 TDP1 CPT,Gal4-VP16 FLuc
CC(C)(C)N1C(=O)[C@H]2[C@@H](c3ccc(Br)cc3)N3C(=O)N(c4cccc(F)c4)C(=O)[C@@]3(Cc3ccccc3)[C@H]2C1=O,?,-,.,-,?,.
CC1(C)Cc2ccccc2-c2nnc(-c3ccc(Br)o3)n21,.,.,.,-,.,.
C=CCN1C2CCCC1CC(NC(=S)Nc1ccc(Cl)cc1)C2 (stereo not drawn),?,-,-,-,23.1µM,-
Cc1nc(NC(C)c2ccccc2)sc1C(=O)Nc1ccccc1 (stereo not drawn),-,-52.5,-,-,?,-
COc1ccc(-c2cc(-c3cc(F)ccc3O)[nH]n2)cc1OC,?,-,-,-,?,?
O=c1c2ccccc2nc(COc2ccccc2)n1/N=C/c1ccc(O)cc1O,23.1µM,-,-,-,?,-
COc1ccc(CNc2cc(-c3ccc(OC)cc3)nc3nncn23)cc1,16.4µM,.,.,-,?,.
O=[N+]([O-])c1cccc(-c2nnc3cccc(Cl)n23)c1,-,-,-,-,-,-
O=C1c2ccccc2C(Nc2cccnc2)N1Cc1ccccc1Cl (stereo not drawn),20.6µM,-,-,-,?,-
CCC(=O)c1ccccc1OCCCN1CCC(Cc2ccccc2)CC1,?,-89,.,-,?,.
O=C(c1ccc(COc2ccccc2Cl)o1)N1CCN(c2ccccc2)CC1,29.1µM,-,-,-,?,-
COC(=O)c1c(C)[nH]c(C(=O)CN(C)CC(=O)Nc2cccc(F)c2)c1C,14.6µM,-,.,-,-,.
Cc1ccc(-c2noc(-c3nnn(CC(=O)Nc4cc(C)cc(C)c4)c3N)n2)cc1,1.5µM,.,.,-,1.3µM,.
CC1=C(C(=O)Nc2ccc(C(=O)NCCC(C)C)c(Cl)c2)SCCO1,.,.,.,-,.,.
Cc1cccc(NC(=O)COC(=O)c2ccccc2-c2nc3ccccc3s2)c1C,?,-,-,-,?,-
COc1cc2oc(=O)cc(-c3ccc(-c4ccc(OC(F)(F)F)cc4)cc3)c2c(OC)c1OC,12µM,-,-,-,16µM,-
COc1ccc(-n2c(SCC(=O)N(C)c3ccccc3)nc3[nH]ncc3c2=O)cc1Cl,.,.,.,-,.,.
O=C(NC1CCCc2ccccc21)C1CCC1 (stereo not drawn),.,.,.,-,.,.
CCOC(=O)c1cccc(NC(=O)c2cc[n+]([O-])cc2)c1,.,.,.,-,.,.
CNc1nc(-c2ccc3c(c2)CCN3C(=O)c2ccc(F)cc2)cs1,?,-,-,-,?,-
O=C(Nc1ccccc1)c1cccc(OCc2ccccc2)c1,.,.,.,-,.,.
CCOc1ncccc1C(=O)Nc1cccc(S(=O)(=O)NC2=NCCC2)c1,-,-,.,-,-,.
COc1ccc(CN2CCC(CO)(CCOc3ccccc3)CC2)cc1C,?,-72.1,-,-,?,-
CC(C)OCCCN1CN(S(=O)(=O)c2ccccc2)c2nc3ccccc3nc21,?,-,-,-,-,-
CC(=O)N/C(=N/c1nc(C)cc(C)n1)Nc1ccc(C)cc1C,?,-,-,-,?,-
SMILES,DT40 TDP1 no CPT,IL1B secr inh,RORgamma inh,LDHA inh,DT40 TDP1 CPT,Gal4-VP16 FLuc
COc1ccc(CNC[C@@H](CCCCN(C)Cc2ccc(OC)cc2)N2C[C@H](c3ccccc3)N(CCc3ccc(Cl)c(Cl)c3)C(=O)C2=O)cc1,4.1µM,?,5.6µM,-,?,5µM
Cc1ccc(S(=O)(=O)C(CNC(=O)COc2ccc(Cl)cc2)c2ccco2)cc1 (stereo not drawn),?,.,.,-,23.1µM,.
CN(C1CCCCCC1)S(=O)(=O)c1ccc2oc(=O)ccc2c1,.,.,.,-,.,.
CCOC(=O)C1C(c2ccc(O)c(OC)c2)NC(=O)NC1(O)C(F)(F)F (stereo not drawn),-,-,-,-,-,-
C/C(=N/NC(=O)c1cccc(C)c1)c1ccc2ccccc2c1,.,.,.,-,.,.
CC1=CC(C)(C)n2c(O)c(N=NC(N)=S)c3c(C)ccc1c32,-,-,4.5µM,-,-,2.5µM
CCOc1ccc(N(CC(=O)NC(C(C)C)C(C)C)S(=O)(=O)c2ccc(OC)c(OC)c2)cc1,23µM,-,-,-,?,-
CC(C)C[C@H]1CN([C@@H](Cc2ccccc2)CN2CCC[C@@H]2CN2C(=O)C(=O)NC[C@@H]2Cc2ccc(O)cc2)C(=O)C(=O)N1CC1CCCCCC1,?,-,.,-,?,.
COc1ccc(C(=O)CCc2ccccc2)cc1,-,-52,-,-,-,-
CC(C)C(Cl)=NOC(=O)Nc1ccc(F)cc1,2.3µM,-100,.,-,1.5µM,.
Cc1nn(Cc2ccccc2Cl)c(C)c1NC(=O)NC1CCCC1,.,.,.,-,.,.
COc1ccc2nc(C)c(C(=O)Oc3ccc(C4SCCS4)cc3OC)cc2c1,.,.,.,-,.,.
O=c1[nH]c(=O)n(CC2CCCO2)c2nccc(-c3cccc4ccccc34)c12 (stereo not drawn),.,.,.,-,.,.
Cc1cccc(C(=O)Nc2cc3c(cc2SCc2ccco2)n(C)c(=O)n3C)c1,.,.,.,-,.,.
CN1CCN(NC(=O)c2cc(-c3ccc(Br)s3)nc3ccccc23)CC1,7.31µM,?,-,-,?,-
CCN(CC)C(=O)C1CCN(S(=O)(=O)c2ccc3c(c2)CCCN3C(=O)C2CCC2)CC1,?,-,-,-,7.3µM,-
CC(C)CNC(=O)CN1CCN(Cc2ncc(-c3ccccc3)o2)CC1,.,.,.,-,.,.
CCc1cccc(C)c1NC(=O)Cn1nc(C)c2nn(-c3ccc(Cl)cc3)c(C)c2c1=O,21µM,.,.,-,16µM,.
CCCN(C(=O)c1cn(CC(C)C)c(=O)c2cc(OC)c(OC)cc12)c1cccc(C)c1,14.6µM,.,.,-,13µM,.
CCn1c2ccccc2c2cc(/C=N/NC(=O)c3ccccc3C)ccc21,2.6µM,-,?,-,2.6µM,?
O=C(Nc1ccc2nc(-c3cccnc3)[nH]c2c1)C1CCCCC1,14.6µM,-,-,-,?,-
COC(=O)c1ccc2c(=O)[nH]c(CCl)nc2c1,15µM,-97,13µM,-,12µM,-
Cc1n[nH]c(C)c1S(=O)(=O)N1CCC(=O)CC1,.,.,.,-,.,.
C=CCn1c(SC(C)C(N)=O)nc2sc(CC)cc2c1=O (stereo not drawn),?,-,-,-,-,-
COc1cccc2nc(-c3cccs3)nc(NN3C(=O)C=C(C)C3=O)c12,.,.,6.31µM,-,.,5.01µM
Cc1csc(NC(=O)c2ccc(Oc3cccc(Br)c3)nc2)n1,.,.,.,-,.,.
COc1cccc2c1Oc1cc([N+](=O)[O-])cc(N(C)C(C)=O)c1C=C2,21µM,-,-,-,?,-
CC[N+]1(CC=C(C)C)CCCCC1,.,.,.,-,.,.
COc1ccc2c(c1OC)C(=O)OC2OC (stereo not drawn),.,.,.,-,.,.
COc1ccc(CN2CC[C@H]3C=CCc4cccc(c43)C2)cc1,?,-,.,-,?,.
